The record followed here is ChEMBL document CHEMBL3988442, “University of Dundee, Small-Polar-MMV Screening Library” (2021).

SMILES strings stand for the structures. The whole screen tested about 69,000 compounds, of which about 950 (1.4%) showed an effect of 50% or more. The full list was thinned out, with strong results kept by preference.

The test system of this assay is Mycobacterium tuberculosis. Put plainly: Cornell M. t heat shock assay. Also: in the data most compounds retested in dose-response had high values. The class given is functional, organism-based. Details: dose or concentration left out as unconfirmed.
`Nc1nc(CN2CCCC2Cn2cncn2)nc2ccccc12` (centres undefined): the “Percent Effect” value is -4.506%.
For the molecule `CN(C)CCN1C(=O)CCC12CCCN(C(=O)N(C)C)CC2.O=C(O)C(F)(F)F` (centres undefined), the “Percent Effect” value is given as -13.38%.
The value for `COCC(=O)N1CCOCC2(CCN(Cc3cccs3)C2)C1.O=C(O)C(F)(F)F` (centres undefined) was -21.04%; that for `CCc1c(C)nc(-n2nc(-c3cccs3)cc2N)[nH]c1=O` was 106.4%; that for `CC(C)NC(=O)CC1COC2(CCN(Cc3cccnc3)CC2)C1.O=C(O)C(F)(F)F.O=C(O)C(F)(F)F` (centres undefined) was -3.493%.
The value for `CCc1nc(NCc2ccccn2)c2c(n1)c(C)nn2C` was -15.98%; that for `Cc1cnc(N2CCC3(CCCN3C(=O)c3ccco3)CC2)nc1.O=C(O)C(F)(F)F` was 2.375%; that for `Cc1ccc(CN2CCC3(CC2)C(=O)Nc2ccccc23)s1.O=C(O)C(F)(F)F` was 0.7618%.
As for `Cc1noc(C)c1CN1CCO[C@H]2CN(C(=O)N3CCCC3)C[C@H]21.O=C(O)C(F)(F)F`, the “Percent Effect” value is on record as -20.16%.
On to `CC(C)NC(=O)N1Cc2nccn2CC(COc2cccnc2)C1.O=C(O)C(F)(F)F` (centres undefined), for which the “Percent Effect” value is -13.64%.
In the case of `O=C(CCc1ccsc1)NCC1CCN(C2CC2)C1` (centres undefined), the “Percent Effect” value was found to be -16.29%.
In the case of `Cc1cc(N(C)C)nc(C2CCCN2)n1.Cl.Cl` (centres undefined) it was -13.2%.
The value for `CN1CCCCC1c1ncc2c(n1)CCN(Cc1ccc(F)cc1)C2` (centres undefined) was 35.62%.
The value for `Cc1ccc2nc(C3CCCN3Cc3csc(C)n3)[nH]c2c1` (centres undefined) was 87.71%; that for `NC1(c2nc(-c3ccccc3)cc(=O)[nH]2)CCCC1` was -2.897%; that for `O=C(O)C(F)(F)F.O=C(c1ncccn1)N1CCC2(CC1)COC(COc1ccccn1)C2` (centres undefined) was -42.8%.
On to `O=C(O)c1cc(-c2ccn(CC3CC3)n2)n2ccccc12`, for which the “Percent Effect” value was -0.3144%.
On to `CCOC(=O)NCc1nn(CCN2CCCC2)c(=O)c2ccccc12`, for which the “Percent Effect” value amounted to 74.86%.
The value for `COCC1c2nnn(CC3CC3)c2CCN1C(=O)c1cc(C)on1` (centres undefined) was 9.302%.
In the case of `Cc1cnc(CN2CCCCC2c2nc(-c3ccccc3)no2)cn1` (centres undefined) it was 5.875%.
In the case of `c1cnn(CCN2CCOC(Cn3cccn3)C2)c1` (centres undefined) it was -7.25%; in that of `O=C(C1CCC1)N1C[C@@H]2CCN(c3cccnc3)C[C@@H]2C1.O=C(O)C(F)(F)F`, -23.64%; in that of `Cc1noc(C)c1CCC(=O)N1CCN(CCn2cccn2)CC1`, -5.618%.
In the case of `COc1cccc(S(=O)(=O)NC(=O)CCC2CCCC2)c1`, the “Percent Effect” value came out at 97.07%.
Regarding `O=S(=O)(NCCNc1ccc(-n2cccc2)nn1)c1cccs1`, the “Percent Effect” value is given as 103.8%.
The value for `Cc1ccc(CN(CCCn2ccnc2)Cc2cnn(C)c2)s1.O=C(O)CC(O)(CC(=O)O)C(=O)O` was -39.87%.
In the case of `Cc1ccc(N2CCO[C@H]3CN(Cc4ccoc4)C[C@H]32)nn1.O=C(O)C(F)(F)F.O=C(O)C(F)(F)F` it was -23.95%; in that of `COCC(=O)N1CC[C@@H]2O[C@@H](C)C[C@H]2C1`, -1.773%.
Take `COCCNc1nc2c(c(NCCc3cccs3)n1)CCNCC2`: the “Percent Effect” value amounted to 55.02%.
Turning to `Cc1cccc(-c2noc(CN3CCOCC3C)n2)c1` (centres undefined), the “Percent Effect” value was -19.27%.
In the case of `CN1CCN([C@@H]2CCN(CC3=Cc4cc(Cl)ccc4OC3)C[C@H]2O)CC1` it was -1.479%; in that of `Cc1cc(Cc2ccccc2)cc(C2CCCNC2)n1` (centres undefined), -1.453%.
In the case of `Cc1noc([C@@H]2CC[C@@H]3[C@@H](CCN3S(=O)(=O)c3cccnc3)O2)n1.O=C(O)C(F)(F)F` it was 58.53%; in that of `CC(C)(C)c1n[nH]cc1CNCC1CCN(C2CC2)C1.Cl` (centres undefined), 85.37%.
In the case of `O=C(CCN1CCN(c2ccc3nncn3n2)CC1)N1CCCCC1` it was -7.972%; in that of `O=C(N1CCCC1)N1CCC[C@]2(C[C@@H](Oc3ncccc3F)CO2)C1.O=C(O)C(F)(F)F`, -4.547%; in that of `Cc1ccc(CNC(C)c2cc(F)ccc2N2CCN(C)CC2)o1` (centres undefined), -35.24%.
For `CO[C@H]1C(=O)N(C)C2(CCNCC2)[C@@H]1C(=O)Nc1ccccc1`, the “Percent Effect” value is listed as 47.74%.
With `Cc1ccccc1C1CCN(CCn2cc(-c3nccn3C)nn2)C1` (centres undefined), the “Percent Effect” value was determined as 32.84%.
The value for `CCCN(Cc1cnc2ccccc2n1)Cc1ccccc1OC` was 19.04%.
As for `O=C(CCC1CCCO1)NS(=O)(=O)c1ccc(Cl)cc1` (centres undefined), the “Percent Effect” value is on record as 2.708%.
In the case of `O=C(O)C(F)(F)F.O=C(O)C(F)(F)F.O=C(O)C(F)(F)F.c1ccc(COC[C@H]2CC[C@H]3[C@H](CCN3Cc3ccccn3)O2)nc1` it was 4.762%; in that of `CCCC(=O)N(CCCN1CCOCC1)c1nc2c(C)c(C)ccc2s1.Cl`, 46.86%; in that of `Cc1nc(CN2CCCCC2Cn2cccn2)nc2ccccc12` (centres undefined), 49.4%.
The value for `CCCc1noc(CS(=O)(=O)CC(=O)NC(C)CCC)n1` (centres undefined) was 60.91%.
The value for `Cc1cn2c(n1)C(CNCC1=Cc3cc(Cl)ccc3OC1)CCC2` (centres undefined) was 99%; that for `Cc1cccc(N2CCOCC3(C2)CN(c2ccoc2)C(=O)CO3)n1.O=C(O)C(F)(F)F` (centres undefined) was 36.14%.
For the molecule `Cc1ncc2c(n1)CCCC2NC(=O)c1ccc(Cn2cccn2)cc1` (centres undefined), the “Percent Effect” value was found to be 72.35%.
Turning to `O=C(O)C(F)(F)F.O=c1cc(CNS(=O)(=O)C2CC2)nc2n1CCCN(CC1CC1)C2`, the “Percent Effect” value was 21.63%.
The value for `CN(CCc1cccs1)C1CCCN(Cc2noc(C3CC3)n2)C1` (centres undefined) was 32.3%.
For the molecule `Cc1nccn1CCCn1cncc1-c1ccc2c(c1)CCC(C)N2C.Cl` (centres undefined), the “Percent Effect” value is 8.681%.
As to `Cc1cnn(CCNCc2csc(-c3ccc(C)o3)n2)c1`, the “Percent Effect” value is on record as 64.15%.
The value for `COc1cccc(CNC(Cc2cccs2)c2nc(C)c(C)s2)c1OC.Cl` (centres undefined) was -9.078%.
The value for `CCCS(=O)(=O)N1C[C@@H](OCc2ccncc2)[C@H]2OCCC[C@H]21.O=C(O)C(F)(F)F` was -14.14%.
In the case of `Oc1nc(N2CCOCC2)nc2c1CCN(Cc1cccc(F)c1)CC2` it was -9.224%; in that of `CCN(CC)Cc1ccc(C(=O)N2CCN(CC(C)O)CC2)cc1` (centres undefined), 9.654%; in that of `CCCN1CCCC2(CCN(Cc3cncn3C3CCCC3)C2)C1=O` (centres undefined), -6.674%.
Regarding `COc1cc(N2C[C@H](C(=O)NCC3CC3)[C@@H]3CCO[C@@H]3C2)ncn1.O=C(O)C(F)(F)F`, the “Percent Effect” value was -37.92%.
Regarding `CCc1cc(NCCc2cnccn2)n2nc(C)c(C)c2n1`, the “Percent Effect” value was determined as 78.14%.
The value for `CS(=O)(=O)NC[C@H]1OC[C@@H]2CCN(CCc3ccccc3)C[C@@H]21.O=C(O)C(F)(F)F` was -13.26%.
For `Cc1cnc(CN(C)C2CCN(CC(=O)N(C)c3nccs3)C2)o1` (centres undefined), the “Percent Effect” value is 15.65%.
In the case of `COc1cccc(CNC(C)C)c1OCc1ccc(C)cc1.Cl` it was 4.479%; in that of `CO[C@@H]1CCN(Cc2ccoc2)[C@H]1Cc1ccccc1.O=C(O)C(F)(F)F`, 14.91%; in that of `CC(=O)N1N=C(c2ccccc2)OC1C(=O)N(C)CCc1ccccc1` (centres undefined), 0.1011%.
With `O=C(Nc1ccccc1)N1C(CO)[C@]2(O)CC[C@H]1CC2` (some centres undefined), the “Percent Effect” value is -13.23%.
As for `Cc1cc(=O)n(CC(=O)Nc2ccc(Cl)cc2)nc1C`, the “Percent Effect” value is -4.62%.
The value for `CCN1Cc2cc(OC)ccc2N(CC(C)(C)O)CCC1=O` was -11.62%; that for `O=C(Nc1nccs1)c1csc(NC2CCCC2)n1` was 106.3%; that for `Cc1nc(-c2ccccc2)cc2nn(CC(N)=O)c(=O)n12` was 80.99%.
Take `Cc1nc(CN2CCCC2c2ccsc2)nc2ccccc12` (centres undefined): the “Percent Effect” value is given as 40.46%.
In the case of `O=C1OC2(CCN(C(=O)C3NCCc4[nH]cnc43)CC2)c2ccccc21` (centres undefined) it was 26.76%.
On to `Cc1ccc(-c2nc(CN3CCOC(Cn4cccn4)C3)no2)cc1` (centres undefined), for which the “Percent Effect” value was 60.58%.
The value for `Clc1ccc(OCCNC2(c3ccc(Br)cc3)CCOCC2)cc1` was 73.72%.
Consider `COc1ccc(F)c(CN2CCCC3(CCN(C4CCOCC4)C3)C2)c1` (centres undefined), for which the “Percent Effect” value is listed as 99.36%.
The value for `Cc1ccc(CN2CCC3(CCC(C(=O)N(C)C)O3)CC2)o1.O=C(O)C(F)(F)F` (centres undefined) was -7.412%; that for `CN(C)C(=O)CN1CCc2ncnc(N(C)C)c2CC1.O=C(O)C(F)(F)F` was 23.34%.
`Cc1cccc(CN2C[C@@H]3CN(C(=O)c4cnccn4)C[C@@H]3C2=O)n1.O=C(O)C(F)(F)F`: the “Percent Effect” value was -21.43%.
In the case of `CCN1CCC2(C=C(C(=O)NC3CC3)c3ccccc32)CC1.O=C(O)C(F)(F)F` it was -9.893%.
In the case of `c1ccc(-c2nnc(CN3C[C@@H]4CC[C@H](C3)N(CC3CCC3)C4)o2)cc1` it was 64.4%; in that of `Cl.Cn1ccnc1N1CCN(C(=O)Cc2ccc(Cl)cc2)CC1`, -26.02%.
`O=C(C1CCCO1)N1CCC2(CC1)COCCN(Cc1cccnc1)C2.O=C(O)C(F)(F)F.O=C(O)C(F)(F)F` (centres undefined): the “Percent Effect” value is on record as -5.406%.
Take `Cc1ccc(C2CCCN2S(=O)(=O)N(C)Cc2cnccn2)o1` (centres undefined): the “Percent Effect” value is given as -5.103%.
The value for `COc1ccc(NC(=O)N(CCO)Cc2ccsc2)c(OC)c1` was -10.14%; that for `Cc1ccc(C(=O)N2[C@@H]3CC[C@H]2CN(C)C(=O)C3)c(=O)[nH]1` was -6.73%.
The value for `NC(=O)C(NC(=O)c1ccc(NC2CC2)nc1)c1ccccc1` (centres undefined) was -7.076%; that for `Cc1noc(C)c1C(=O)N1CCOC2(COCCN(C(C)C)C2)C1.O=C(O)C(F)(F)F` (centres undefined) was 7.392%.
The value for `O=C1CCCN1Cc1nnc2n1CCCN(C(=O)c1ccc[nH]1)C2` was 27.49%.
In the case of `Fc1cnc(N2CCO[C@H]3[C@H](OCCN4CCCC4)CC[C@@H]32)nc1.O=C(O)C(F)(F)F`, the “Percent Effect” value amounted to -1.217%.
The value for `Nc1nccc(C2CCCN2CCc2ccccc2)n1` (centres undefined) was 10.92%; that for `CC(C)c1n[nH]c(C(=O)Nc2ccccn2)c1Br` was -0.4918%; that for `O=C(O)C(F)(F)F.O=c1ccc2c([nH]1)CCC(NCc1ccc(F)cc1)C2` (centres undefined) was -5.527%.
The value for `CS(=O)(=O)NC[C@H]1OC[C@H]2CN(Cc3ccsc3)CC[C@H]21.O=C(O)C(F)(F)F` was -31.27%; that for `CC(C)(C)c1cn2c(n1)C(CNCc1cnn3ccccc13)CCC2` (centres undefined) was 15.66%; that for `Cc1cc(C(=O)NC2=NCCS2)c(C)n1-c1ccccn1` was 4.567%.
